# High-throughput results deposited in PubChem BioAssay by National Center for Advancing Translational Sciences (NCATS).
# BAZ2B inh: BAZ2B (human) inhibition; Q9UIF8; AlphaScreen BAZ2B-H3K14Ac peptide displacement; 4.4% of 360,000 active; Potency, µM (doses to about 114 µM), for inactives: top-dose activity change, negative = inhibition, usual class: inhibitors; also: % is scaled to controls: 0 for no effect and ±100 for the full control effect; nearly all actives have a fitted effect of over 60% in size
#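 BAZ2B (50 nM) with biotin-H3(5-23)K14Ac peptide (50 nM) in PBS pH 7.4, 0.01% Tween-20, preformed 30 min, then compound 30 min at room temperature; top concentration 110uM. AlphaScreen streptavidin donor/nickel chelate acceptor beads (10 ug/mL final), 20 min dark, signal read.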
# HP1b binding inh: inhibitors of HP1-beta chromodomain binding to methylated histone tails. AlphaScreen HP1-beta / biotin-H3K9me3 peptide binding. Potency, µM (highest dose often 114 µM), inactives show at the highest dose activity change, negative = inhibition, usual class: inhibitors. P83916. AID 540317. 0.56% of 390,000 active; also: nearly all actives have a fitted effect of over 70% in size
#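 AlphaScreen: HP1-beta (50 nM) preformed 30 min with biotin-H3(1-18)K9me3 peptide (50 nM) in PBS pH 7.4, 0.01% Tween-20. Compound added for 30 min at RT, then streptavidin donor/nickel chelate acceptor beads (10 ug/mL) for 30 min.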
# GLS inhibitor: blocks human kidney-isoform glutaminase activity; Potency, µM (doses to about 45.5 µM), without a hit: top-dose activity change, negative = inhibition, hits mostly inhibitors; AID 624170; 0.21% of 410,000 active; GLS enzymatic activity, qHTS titration; also: % is scaled to controls: 0 for no effect and ±100 for the full control effect
#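 Human kidney-isoform GLS in 45 mM KH2PO4 pH 8.2, 0.02% Tween-20, with compound, started with 1mM L-Glutamine (added stock). Glutamate oxidase/HRP/Amplex red coupled fluorescence read at start and after 30 min at RT.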
# G9a inh: inhibitors of human histone lysine methyltransferase G9a; Potency, µM (titrated, usually from 102 µM), for inactives: at the highest dose activity, negative = inhibition, most hits filed as inhibitors; 8.8% of 350,000 active; AID 504332; Q96KQ7; G9a H3K9 monomethylation, AlphaScreen, 2 h; also: % is scaled to controls: 0 for no effect and ±100 for the full control effect; nearly all actives have a fitted effect of over 75% in size
#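 Methyltransferase reactions run at room temperature for 2 h (20 nM enzyme, 500 nM biotin-H3K9 peptide, 20 uM SAM) after a 15 min compound preincubation; product detected by AlphaScreen beads and anti-H3K9me1 antibody.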
# JMJD2A Tudor inh: blocks the human JMJD2A Tudor domain; AlphaScreen JMJD2A-Tudor / H3K4me3 peptide binding; 4.4% of 390,000 active; Potency, µM (top dose mostly 114 µM), inactives show at the highest dose activity change, negative = inhibition, most hits filed as inhibitors; also: % is scaled to controls: 0 for no effect and ±100 for the full control effect; nearly all actives have a fitted effect of over 50% in size
# Target sequence (O75164 whole entry, looked up, the tested form may be a part): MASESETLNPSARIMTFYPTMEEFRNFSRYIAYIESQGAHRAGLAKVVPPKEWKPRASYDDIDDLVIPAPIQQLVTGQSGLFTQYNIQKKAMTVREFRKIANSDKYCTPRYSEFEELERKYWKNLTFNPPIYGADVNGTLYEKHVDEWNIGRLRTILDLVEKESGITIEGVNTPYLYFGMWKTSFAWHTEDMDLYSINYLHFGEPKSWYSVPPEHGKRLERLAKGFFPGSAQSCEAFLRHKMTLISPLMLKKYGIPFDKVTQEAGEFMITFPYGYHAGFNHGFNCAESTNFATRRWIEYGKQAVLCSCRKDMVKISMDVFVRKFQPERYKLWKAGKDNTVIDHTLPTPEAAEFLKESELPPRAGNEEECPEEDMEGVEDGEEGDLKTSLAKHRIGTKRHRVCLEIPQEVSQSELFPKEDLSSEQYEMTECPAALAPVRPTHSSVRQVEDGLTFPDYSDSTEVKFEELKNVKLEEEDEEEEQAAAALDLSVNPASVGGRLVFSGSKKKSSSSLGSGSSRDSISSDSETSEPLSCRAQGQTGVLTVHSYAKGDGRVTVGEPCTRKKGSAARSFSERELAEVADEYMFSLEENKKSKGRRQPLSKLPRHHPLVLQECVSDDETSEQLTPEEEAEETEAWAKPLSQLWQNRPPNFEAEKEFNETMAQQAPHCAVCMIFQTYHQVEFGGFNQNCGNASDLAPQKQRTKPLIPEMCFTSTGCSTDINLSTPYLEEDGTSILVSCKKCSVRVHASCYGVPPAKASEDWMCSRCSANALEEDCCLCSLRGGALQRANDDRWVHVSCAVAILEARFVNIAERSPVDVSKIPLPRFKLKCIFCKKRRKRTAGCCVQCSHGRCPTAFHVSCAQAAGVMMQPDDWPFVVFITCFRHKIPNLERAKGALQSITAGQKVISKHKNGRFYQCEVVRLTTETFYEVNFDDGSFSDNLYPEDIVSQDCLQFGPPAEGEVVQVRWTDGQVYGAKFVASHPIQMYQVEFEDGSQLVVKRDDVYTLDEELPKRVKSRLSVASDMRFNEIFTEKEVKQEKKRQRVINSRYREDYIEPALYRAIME
# * marks the source's active call; other numbers are inactive results; ? = inconclusive; . = no result given; [ ] = another dose, or the depositor's remark. Hits are enriched below; roughly 10% of the tested compounds scored in any of these assays. Calls follow the shape of the dose curve; as a rule, active = well fitted curve in the direction sought with a large enough effect; inconclusive = small, poorly fitted or top-dose-only effect, or another doubt; inactive = no such curve, though single readings can be large; an effect the other way counts as inactive or inconclusive. Potency is read from the fitted curve at half-maximal effect.
SMILES,BAZ2B inh,HP1b binding inh,GLS inhibitor,G9a inh,JMJD2A Tudor inh
COc1cccc(CN2CCC2(C)C(=O)Nc2ccc(C)c(O)c2)c1F (centres undefined),.,.,3%,.,.
O=C(O)CCc1ccc(-c2ccc(Br)cc2)o1,-36%,-36%,5%,16µM*,56µM*
COc1ccc(N2CCN(C(=O)CSc3nnc4n3C(C)(C)Cc3ccccc3-4)CC2)cc1,?,-2%,4%,?,-32%
Cn1cc(P(=O)(N2CCOCC2)N2CCOCC2)cc1P(=S)(N1CCOCC1)N1CCOCC1,1%,2%,-1%,40µM*,-12%
CCN(CC)C(=O)[C@H]1CC(CC(=O)NCCCOC)C(=O)N2CCc3c([nH]c4ccccc34)[C@]12C (some centres undefined),.,18%,7%,.,-12%
O=C(NNC(=S)Nc1ccccc1)NNC(=S)Nc1ccccc1,-20%,6%,25%,14µM*,-26%
O=C(NNc1ccc([N+](=O)[O-])cc1)C1CC1c1ccccc1 (centres undefined),-38%,-19%,20%,10µM*,-11%
Cc1ccc(-n2[nH]c(C)c(C=Nc3cc(C)ccn3)c2=O)cc1,-29%,19%,-11%,?,-32%
Cc1ccc([N+](=O)[O-])cc1N=Nc1c(-c2ccc([N+](=O)[O-])cc2)[nH]n(C(N)=S)c1=O,32µM*,-4%,16%,?,?
COc1cc2[nH]c(=S)n(CCCN3CCOCC3)c(=O)c2cc1OC,-15%,1%,0%,?,25µM*
COc1ccc(N=Nc2ccc(CO)cc2)cc1,.,-30%,4%,.,?
O=C(NCc1ccccc1Cl)c1csc([C@@H]2C[C@H](O)[C@@H](CO)O2)n1,.,.,-1%,.,.
O=C(C1CCN(Cc2cc(Cl)ccc2O)CC1)N1CCN(Cc2ccccc2)CC1,?,?,23%,?,3.5µM*
O=C1c2ccccc2C(=O)N1OS(=O)(=O)c1ccccc1,-11%,.,.,4µM*,.
COc1ccc([C@H]2C=C(C(=O)O)O[C@@H](OCCCCO)C2)cc1,?,35%,2%,-8%[12.7 µM],56µM*
CC(=O)N1CCN(c2ccc(Nc3ncnc4c3oc3ccccc34)cc2)CC1,?,3%,47%,?,-27%
CCc1nc(N)nc(N)c1-c1ccc(N(C)Cc2ccccc2)c([N+](=O)[O-])c1,.,-37%,0%,.,45µM*
CC1CCCC2(C1)NC(=S)c1c(sc3c1CCCC3)N2 (centres undefined),?,?,-3%,8.9µM*,79µM*
Cc1ccc(NS(=O)(=O)c2ccc3c(c2)NC(=O)CC(=O)N3)cc1C,-10%,33%,1%,0%,-18%
COc1ccc(CNC(=O)c2ccc3c(c2)nc2n3CCC(C)C2)c(OC)c1 (centres undefined),-4%,12%[57 µM],-14%,-3%[59 µM],-19%
O=C(COc1ccccc1Cl)OCc1cc(=O)n2nc(C3CCCCC3)sc2n1,-11%,25%,4%,8%[59 µM],-7%
COc1cccc(C(=O)/C=C/Nc2cccc(O)c2)c1,-33%,10%,32%,14µM*,-32%
CCCc1cc2c(=O)c(-c3cscn3)c(C(=O)OCC)oc2cc1O,.,-11%,6%,?,-16%
CCOC(=O)c1sc(NC(=O)c2cc(-c3ccc(F)cc3)on2)c(C(=O)OCC)c1C,4%,56%,-3%,4%[59 µM],-2%
Cc1noc(-c2ccc(N(C)Cc3ccccc3)c([N+](=O)[O-])c2)n1,3%,14%,-12%,-6%[59 µM],-16%
SMILES,BAZ2B inh,HP1b binding inh,GLS inhibitor,G9a inh,JMJD2A Tudor inh
O=C1OC(c2ccccc2)(c2ccccc2)N2CCN(C(=O)NCc3ccc(F)cc3)CC12 (centres undefined),.,.,.,.,-15%
O=S(=O)(Nc1ccc2nc(N3CCOCC3)sc2c1)c1ccc(Cl)cc1,-1%,33%,2%,10µM*,-21%
O=S1(=O)CC(O)C(N=Nc2c(O)n(Cc3ccccc3)c3ccccc23)C1 (centres undefined),?,?,?,40µM*,-29%[11.4 µM]
COc1ccc(C2C(C#N)=C(N)Oc3c2c(-c2ccccc2)nn3-c2ccccc2)c(OC)c1OC (centres undefined),25µM*,?,17%,50µM*,?
CCOc1ccc(N2CC(C(=O)NCCN3C(=O)S/C(=C/c4cccnc4)C3=O)CC2=O)cc1 (centres undefined),3%,48%,0%,14µM*,-9%
CCCCOC(=O)C(C)c1c(C)[nH]c(=S)[nH]c1=O (centres undefined),-33%,43%,5%,40µM*,2%
O=C(Cc1coc2cc(O)ccc12)NNC(=O)c1ccc(Br)s1,.,13%,22%,.,-17%
Cc1cc(O)c2c(c1O)C(=O)c1c(O)cc(C)c(O)c1C2=O,.,.,.,-35%[2.33 µM],.
CNC(=O)OCc1cocc1COC(=O)NC,.,.,-24%,.,.
CCCc1cc(C(=O)Nc2cccc(-c3nn[nH]n3)c2)sc1C,.,.,5%,.,.
COc1ccc(/C=C/c2c(-c3ccc(OC)cc3)sc3ccc(N4CCOCC4)cc23)cc1,-32%,17%,3%,-20%,-22%
CCOc1cc(/C=C2\N=C(SC)SC2=O)cc([N+](=O)[O-])c1OC(C)=O,18µM*,45µM*,?,14µM*,-11%[11.4 µM]
Cc1cc(C)cc(N2C(=O)CSC23C(=O)N(CC(=O)NCCc2ccccc2)c2ccccc23)c1 (centres undefined),7%[57.1 µM],26%,5%,-7%[59 µM],-32%
O=C(Nc1nc2ccccc2n1CCOc1ccccc1)c1ccco1,?,42%,1%,64%[59 µM],-7%
Cc1cc(C)c(C(=O)c2ccc(C(=O)NC(C)(C)C)cc2)c(C)c1,-12%,14%,-2%,-1%[59 µM],-19%
CC1=C(C(=O)OCc2ccccc2)C(c2ccccc2Cl)NC(=O)N1CCCCCC(=O)O (centres undefined),-31%,24%,2%,79µM*,-4%
O=c1[nH]cc(CCc2ccccc2)c2ncncc12,.,29%,.,.,-4%
CCCCCC(=O)NC(=S)NNC(=O)CC,33%,-8%,31%,?,28µM*
CCCCCSc1nc2c(cnn2-c2ccccc2)c(=O)[nH]1,-6%,46%,1%,1%[59 µM],-1%
O=C(CSc1cccc[n+]1[O-])c1ccccc1Br,-28%,12%,3%,0.5µM*,-10%
S=c1[nH]c2cc(Cl)ccc2s1,-1%[57.1 µM],-9%,-21%,1.8µM*,?
